Source: PubChem BioAssay
Most compounds without a hit are left out; they make up all but 19% or so of the library.
uPA generation: inhibitors of cell surface uPA generation; cell surface uPA generation assay, qHTS; Potency, µM (top dose mostly 38.3 µM), for the others: at the top dose activity change, negative = inhibition, most hits filed as inhibitors; 330,000 tested, 0.31% active; AID 540303; active means well fitted inhibition curve with a large enough effect; inconclusive means small, poorly fitted or top-dose-only effect; inactive means no such curve, though single readings can be large or run the other way; tested in mouse RAW 264.7 cells; further: potency means the concentration at half of the fitted maximal effect; nearly all actives have a fitted effect of over 55% in size
IL-1B inflam inh: inflammasome signaling inhibition, IL-1 beta readout | THP-1 LPS/ATP IL-1B secretion, AlphaLISA, 16 h; active compounds read low | activity change, % at 57.5 µM | 360,000 tested, 4.7% active; in the data active means activity change below about -50%; inconclusive means mostly about -30% to -49%
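Secreted IL-1B measured by AlphaLISA bead assay after 16 h compound exposure of THP-1 cells; compounds (final up to 57.5 uM) added 1 h before LPS (250 ng/mL) and ATP (1.25 mM) stimulation; lower signal means less secretion.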
HT1080 IDH1KD tx: HT-1080 IDH1 knockdown cell toxicity (counter line) | 360,000 tested, 2% active | Potency, µM (doses to about 46.1 µM), for the others: top-dose activity, negative = toxicity, actives largely listed as cytotoxic | AID 686971 | HT-1080 IDH1 knockdown viability, ATP luminescence, 48 h;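 further: potency means the concentration at half of the fitted maximal effect; 0% = DMSO wells and -100% = cell-free medium wells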
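Cytotoxicity counter-line: IDH1KD HT-1080, 48 h, CellTiter-Glo. Curves classed by r2, magnitude and activity.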
TDP1 cell noCPT: qHTS for Inhibitors of human tyrosyl-DNA phosphodiesterase 1 (TDP1): qHTS in cells in absence of CPT | DT40 Tdp1-/- hTDP1 cells, no CPT, ATP luminescence, 48 h | 420,000 tested, 15% active | Potency, µM (top dose mostly 46.2 µM), for the others: at the top dose activity change, negative = growth inhibition, hits mostly inhibitors | AID 686978, 2013; further: potency means the concentration at half of the fitted maximal effect; nearly all actives have a fitted effect of over 55% in size
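Stably hTDP1-transfected Tdp1-null chicken DT40 cells were treated with library compounds minus camptothecin and grown for at least 48 hr at 37 °C, after which cellular ATP was quantified by luminescence.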
DT40 TDP1 CPT: growth inhibition of DT40 Tdp1-/-;hTDP1 cells with camptothecin (screen for TDP1 inhibitors). chicken DT40 Tdp1-/-;hTDP1 cells + 20 nM CPT, ATP luminescence, 48 h. Potency, µM (doses to about 46.2 µM), for inactives: top-dose activity change, negative = growth inhibition, hits mostly inhibitors. 420,000 tested, 12% active; further: potency means the concentration at half of the fitted maximal effect; nearly all actives have a fitted effect of over 55% in size
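Chicken DT40 Tdp1-/- cells complemented with human TDP1, 400 cells/well, exposed to compounds plus 20 nM camptothecin for at least 48 h at 37 C; viability read as ATP content by CellTiter-Glo luminescence.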
HT1080NT lethal: kills 2HG-producing HT-1080-NT fibrosarcoma cells; HT-1080-NT fibrosarcoma viability, CellTiter-Glo ATP luminescence, 48 h; Potency, µM (titrated, usually from 46.1 µM), for the others: at the highest dose activity, negative = less viability, actives largely listed as cytotoxic; 360,000 tested, 1.6% active;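 further: NT is the 2HG producing partner of a matched IDH1 knockdown line; potency means the concentration at half of the fitted maximal effect; 0% = DMSO-treated cells and -100% = media-only wells without cells; nearly all actives have a fitted effect of over 55% in size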
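HT-1080-NT fibrosarcoma cells (2HG-overproducing), 750 cells/well in RPMI with 5% FBS, dosed after 2 h and incubated 48 h at 37C. CellTiter-Glo luminescence normalized to DMSO and no-cell wells; concentration-response curves fitted and classed.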
* marks the source's active call; other numbers are inactive results; ? = inconclusive; · = no result given; [ ] = remark or other dose. Unless noted, the call rests on the fitted dose curve; in most records, active means well fitted curve in the direction sought with a large enough effect; inconclusive means small, poorly fitted or top-dose-only effect, or another doubt; inactive means no such curve, though single readings can be large; an effect the other way counts as inactive or inconclusive. Unless noted, on the % scale 0 is the no-effect control and ±100 the full control effect.

SMILES	uPA generation	IL-1B inflam inh	HT1080 IDH1KD tx	TDP1 cell noCPT	DT40 TDP1 CPT	HT1080NT lethal
Cc1noc(C)c1COC(=O)c1cccc(S(=O)(=O)N2CCCCCC2)c1	-9.6%	15.0	20.6µM*	14.6µM*	14.6µM*	-10.4%
O=C(c1nc(-c2ccc(Cl)cc2)n2c1CCCCC2)N1CCN(c2ccccc2)CC1	·	·	·	20.6µM*	?	·
COc1ccc(CCN2CC(C(=O)NCCc3ccccc3C)CCC2=O)cc1 (configuration not stated)	0.4%	0.8	1.6%	-2.4%	?	2.0%
Cc1ccc(C)c(CSc2nc3c([nH]c4ccccc43)c(=O)n2C)c1	·	·	·	3.26µM*	6.51µM*	·
CN(C)c1ncc2nc(-c3cc(F)cc(F)c3)c(=O)n(CCc3ccccc3)c2n1	·	·	·	-5.5%	-27.0%	·
O=C(NCc1ccccc1)/C(=C\c1ccc(F)cc1)NC(=O)c1ccco1	·	-12.1	4.1%	-12.7%	0.0%	-2.0%
O=C(O)CC1(CC(=O)Nc2ccc(Cl)cc2C(=O)c2ccccc2)CCCC1	-21.4%	17.9	-17.1%	-9.1%	-2.3%	-7.4%
CC(C)(C)c1nc2ccccc2c2nnc(SCC(=O)Nc3nccs3)n12	-19.4%	-11.4	?	4.61µM*	3.26µM*	?
COc1ccc2c(CNCCc3ccco3)c(C(=O)O)n(Cc3ccc(C)cc3)c2c1	·	·	·	?	-19.3%	·
COc1ccc(Cn2c(C3CC3)nc3ccc(NC(=O)C4CC4)cc3c2=O)cc1	-4.8%	-65.0*	-19.9%	?	-24.1%	-18.9%
COc1ccc(-c2nc3ccc(Br)cn3c2Cc2ccccc2)cc1OC	·	-11.0	?	?	?	?
Cc1cc(C)c2c(ccc3ccccc32)n1	2.9%	1.1	18.7%	-14.4%	2.3%	9.0%
Cn1cccc1CNCC(O)c1ccccc1 (configuration not stated)	-3.9%	2.2	7.8%	10.0%	2.7%	7.9%
N#C/C(=C\c1cccnc1)c1ccccn1	4.6%	0.0	-0.7%	-4.0%	-3.5%	-0.1%
COc1cc2c(cc1NC(=O)c1cccc(S(=O)(=O)N(C)C)c1)oc1ccccc12	8.4%	-2.4	?	14.6µM*	10.3µM*	-6.6%
Cc1cn([C@H]2C[C@H](O)[C@@H](CNCc3ccc(-c4cc(Cl)ccc4C(F)(F)F)o3)O2)c(=O)[nH]c1=O	·	-26.3	0.4%	?	?	-2.6%
CCOc1ccc(NC(=O)Nc2cccn(Cc3ccccc3)c2=O)cc1	·	-74.2*	?	14.6µM*	?	?
Cc1oc2ncn(CC(C)C)c(=O)c2c1C(=O)Nc1cccc(C(F)(F)F)c1	·	·	·	-1.0%	-10.3%	·
COc1ccc(C)cc1NC(=O)c1c(C)oc2ncn(CC(C)C)c(=O)c12	·	·	·	23.1µM*	?	·
CCc1nc2c(OCc3ccc(Cl)cc3Cl)cccn2c1N(C)C(=O)CC(C)C	·	-52.7*	?	6.51µM*	?	25.9µM*
CC(=O)C1=CN(Cc2ccccc2)CCC1=O	-7.2%	25.7	0.0%	-8.3%	-0.7%	7.2%
COc1ccc(NC(=O)Nc2nc3c(s2)CCCC3)cc1	6.2%	-52.4*	11.5%	23.1µM*	?	4.6%
COc1ccc(-c2noc(CCC(=O)Nc3ccc(C)c(C)c3)n2)cc1	-11.1%	20.9	?	-25.2%	-26.6%	?
CC(=O)N1CCCc2cc(S(=O)(=O)N3CCCC(C(=O)Nc4cccc(C)c4)C3)ccc21 (configuration not stated)	-16.4%	-16.9	-14.5%	-18.1%	-28.2%	3.2%
Cc1ccccc1S(=O)(=O)NC(=O)C1(C)CCN1C(=O)C1(c2ccccc2)CC1 (configuration not stated)	·	-4.6	21.9%	-0.4%	3.7%	5.3%
SMILES	uPA generation	IL-1B inflam inh	HT1080 IDH1KD tx	TDP1 cell noCPT	DT40 TDP1 CPT	HT1080NT lethal
CC(C)CNC(=O)c1coc(=O)c(Br)c1	-11.7%	-28.7	11.2µM*	0.82µM*	0.411µM*	?
Cc1ccc2nc(CO)[nH]c2c1	·	·	·	-1.5%	7.2%	·
O=C1/C(=C\c2cc([N+](=O)[O-])ccc2O)SC(=S)N1Cc1ccc(Cl)cc1	22.3%	-10.1	23.1µM*	3.66µM*	16.4µM*	23.1µM*
O=C(Nc1ccccc1N1CCN(C(=O)c2ccccc2)CC1)c1ccc([N+](=O)[O-])o1	-11.1%	2.1	16.4µM*	14.6µM*	20.6µM*	?
O=C(C[n+]1ccc(Cl)c2ccc(Cl)cc21)c1ccc(F)cc1	·	·	·	3.55µM*	10µM*	·
CCN(c1ccccc1)c1nc(Cl)nc2c1cnn2C	-10.4%	-11.2	-1.1%	13µM*	?	-2.9%
CC1(C)OC(=O)C2(Cc3ccc(Br)cc3N3CCCCC32)C(=O)O1 (configuration not stated)	·	·	·	-13.0%	-17.3%	·
COc1ccc(NC(=O)c2ccc(Cl)c(S(=O)(=O)N3CC(C)OC(C)C3)c2)cn1 (configuration not stated)	-6.4%	47.3	0.3%	?	?	1.2%
CCOc1ccccc1Nc1nc2ccccc2nc1NS(=O)(=O)c1ccc(Cl)cc1	·	·	·	5.17µM*	?	·
Cc1cccc(C(=O)OCC(=O)NC2CC2)c1O	5.0%	-2.0	-5.2%	-7.8%	-3.8%	-11.2%
Brc1ccc2nc(-c3ccncc3)c(NC3CCCC3)n2c1	1.7%	-5.2	-0.2%	-27.3%	?	-7.0%
CCCCCCN1C[C@@H](O)[C@H](n2cc(COC(=O)c3ccccc3)nn2)C[C@@H]1c1ccccc1	·	9.6	-3.5%	?	?	22.7%
COc1ccc(O)c(/C=N/NC(=O)c2ccc(N3CCCC3=O)cc2)c1	-5.6%	13.4	23.1µM*	23.1µM*	13µM*	?
COc1cc(CNCCc2ccccc2)cc(Br)c1OCC(=O)Nc1ccccc1C	-8.9%	-67.3*	-12.5%	25.9µM*	?	?
CCOc1ccccc1C(=O)OCC(=O)Nc1cc(S(=O)(=O)N2CCOCC2)ccc1C	8.2%	0.0	1.7%	-16.7%	0.3%	3.7%
C#CCOc1ccc(/C=C2\SC(=S)N(Cc3cccnc3)C2=O)cc1	1.2%	6.2	?	4.61µM*	3.26µM*	-1.8%
